Bioassay records (PubChem)
Rows were chosen to be rich in hits. Some 1.2% of all compounds tested hit in one or more screens of this group.
RXFP1 antag = RXFP1 (human) relaxin receptor antagonism; actives 0.59% (n = 350,000); AID 1259400; HEK293-RXFP1, relaxin-stimulated cAMP HTRF, 30 min; stronger effect = lower value; Q9HBX9; activity change, negative = inhibition, % at 57.5 µM;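 active means activity change of -60% or lower, but not beyond a set lower limit; inconclusive means change between -60% and -40%, or beyond the set limit; inactive means change above -40%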; further: on the % scale 0 is the no-effect control and ±100 the full control effect
Target sequence (Q9HBX9 whole entry, looked up): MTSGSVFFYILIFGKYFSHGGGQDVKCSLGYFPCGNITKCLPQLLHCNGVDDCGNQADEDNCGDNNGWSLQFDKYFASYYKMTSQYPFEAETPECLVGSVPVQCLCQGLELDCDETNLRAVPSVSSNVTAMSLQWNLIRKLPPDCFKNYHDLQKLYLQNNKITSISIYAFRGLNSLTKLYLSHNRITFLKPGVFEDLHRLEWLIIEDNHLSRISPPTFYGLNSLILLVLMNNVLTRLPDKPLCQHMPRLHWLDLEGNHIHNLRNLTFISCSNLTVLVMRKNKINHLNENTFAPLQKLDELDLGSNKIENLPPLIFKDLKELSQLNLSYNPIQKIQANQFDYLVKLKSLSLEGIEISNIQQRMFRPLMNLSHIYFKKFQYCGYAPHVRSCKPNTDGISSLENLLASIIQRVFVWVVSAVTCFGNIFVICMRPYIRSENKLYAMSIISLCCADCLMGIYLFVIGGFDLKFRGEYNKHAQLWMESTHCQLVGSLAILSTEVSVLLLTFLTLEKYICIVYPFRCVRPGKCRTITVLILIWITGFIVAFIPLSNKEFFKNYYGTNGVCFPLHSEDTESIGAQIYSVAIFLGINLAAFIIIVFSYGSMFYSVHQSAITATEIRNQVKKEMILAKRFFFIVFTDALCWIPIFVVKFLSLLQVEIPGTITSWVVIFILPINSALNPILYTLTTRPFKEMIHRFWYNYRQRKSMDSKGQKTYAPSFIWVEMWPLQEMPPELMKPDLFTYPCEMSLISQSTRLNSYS
gsp antag = gsp mutant antagonism; gsp-mutant cells, cAMP HTRF, 30 min; Potency, µM (top dose mostly 76.9 µM), without a hit: at the highest dose activity change, negative = inhibition, hits mostly inhibitors; actives 0.4% (n = 340,000); AID 624288; calls by dose curve; cell line not stated here;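 further: intracellular cAMP measured with PDE inhibitor Ro 20-1724 present during compound exposure; potency means the concentration at half of the fitted maximal effect; on the % scale 0 is the no-effect control and ±100 the full control effect; nearly all actives have a fitted effect of over 65% in size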
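HTRF cAMP measurement after 30 min RT detection following 30 min, 37C compound treatment alongside […] (added as 300 uM solution) in G418-selected cells seeded at 2000/well and grown 16–24 h.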
RXFP1 ag = RXFP1 (human) receptor agonism; Q9HBX9; actives 0.3% (n = 370,000); AID 2676; HEK293T-RXFP1 cAMP TR-FRET, 30 min; response scale: percent of porcine relaxin response, buffer zero; Potency, µM (titrated, usually from 57.5 µM), for the others: at the top dose activation, hits mostly activators; active means well fitted activation curve with a large enough effect; inconclusive means small, poorly fitted or top-dose-only effect; further: potency means the concentration at half of the fitted maximal effect; on the % scale 0 is the no-effect control and ±100 the full control effect; nearly all actives have a fitted effect of over 60% in size
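Agonist response is measured as cAMP accumulation in an RXFP1-transfected HEK293T line under PDE4 inhibition. Values are scaled between buffer-only and 29 nM porcine relaxin, and EC50s come from standard Hill equation fits.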
gsp agonist = agonists of gsp mutant (McCune-Albright syndrome). gsp mutant cells, cAMP HTRF, 30 min. Potency, µM (titrated, usually from 76.9 µM), without a hit: top-dose activation (cAMP increase), usual class: activators. actives 0.13% (n = 340,000). AID 624287; active means well fitted activation curve with a large enough effect; inconclusive means small, poorly fitted or top-dose-only effect, or another doubt; inactive means no such curve, though single readings can be large or run the other way; cell line not stated here;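 further: phosphodiesterase inhibitor Ro 20-1724 added with compounds to block cAMP breakdown; potency means the concentration at half of the fitted maximal effect; nearly all actives have a fitted effect of over 60% in size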
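Cells stably selected in G418 were plated at 2000/well, grown 16-24 hr, then given compounds in DMSO with the PDE inhibitor […] (300 uM solution added) for 30 min at 37C; cAMP was read by HTRF.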
Akt phos inh = inhibitors of Akt phosphorylation; Neuro2A IGF-stimulated pAkt S473 HTRF, 20 min; stronger effect = lower value; activity change, % for hits at 50 µM; actives 0.32% (n = 360,000); AID 651550; in the data active means activity change below about -80%; inconclusive means mostly about -51% to -80%; further: on the % scale 0 is the no-effect control and ±100 the full control effect
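Single-point screen (50 µM final compound) in Neuro2A cells stimulated 20 min with 6 nM IGF at 37 deg C. After lysis, Ser473-phosphorylated Akt read by HTRF (ex 330 nm, em 615/665 nm) as the 665/615 ratio.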
* hit, by the source's call; i = inactive; ? = inconclusive; . = not tested or not shown; [ ] = another dose, or the depositor's remark.

SMILES	RXFP1 antag	gsp antag	RXFP1 ag	gsp agonist	Akt phos inh
CCc1ccc(S(=O)(=O)c2nnn3c2nc(NC(C)C)c2cc(Cl)ccc23)cc1	-11	.	?	.	.
O=C(CCS(=O)(=O)c1ccc(Cl)cc1)NCCN1C(=O)S/C(=C\c2ccccc2F)C1=O	-4	50µM*	1%	-2%	i
O=C(CN1CCCCCC1)Nc1ccc(Oc2ccccc2)cc1	-64*	2%	0%	14%	i
COc1cc(NS(=O)(=O)c2ccc(NC(=O)c3cccs3)cc2)nc(OC)n1	0	22µM*	0%	19%[15.4 µM]	i
COc1ccc(OC)c(C2C(C(=O)Nc3nc4ccccc4s3)=C(C)NC3=C2C(=O)CCC3)c1 (stereo unspecified)	-3	32µM*	3%	-15%	.
Cn1c(=O)c(=O)n(C)c2cc(S(=O)(=O)N3CCC(Cc4ccccc4)CC3)ccc21	0	-2%	6%	4%	i
Cc1ccc(-n2c(SCc3nc(-c4ccc(Cl)cc4)no3)nnc2-c2ccncc2)cc1	.	.	1%	.	.
COc1ccc2[nH]cc(CCNS(=O)(=O)c3ccc(C)cc3)c2c1	14	-10%	6%	3%	i
COC(=O)c1sccc1NC(=O)CN(C)NS(=O)(=O)c1ccc(F)cc1	20	50µM*	2%	-1%	i
CCOc1ccc(CCNC(=O)c2cc3cccc4c3n2CCS4)cc1	-14	.	12%	.	.
CCOc1ccc2[nH]c(=O)c(CN(CCCN3CCOCC3)Cc3nnnn3Cc3ccc(OC)cc3)cc2c1	2	.	0%	4%[15.4 µM]	i
COc1ccc(CN2C(=O)c3cccnc3C2=O)cc1S(=O)(=O)NC1CCCCC1C (stereo unspecified)	8	9%	25µM*	?	.
COc1cccc(Nc2ccc3cc(S(=O)(=O)N4CCC(C)CC4)ccc3n2)c1	-6	.	1%	.	.
O=C(Nc1cccnc1)c1ccc(COc2ccccc2Br)o1	14	-14%	3%	-72%	i
CC(=O)c1cc(-c2ccccc2)n(CCC(=O)Nc2ccc(C)cc2C)c1C	-62*	.	0%	.	.
CC(C)(C)NC(=O)c1ccc2c(c1)N(CC(=O)N1CCCCC1)C(=O)C(C)(C)O2	4	14%	-1%	-6%[15.4 µM]	i
O=C(CSc1ccc2nnc(-c3cccnc3)n2n1)Nc1ccccc1	12	9%	16µM*	?	i
CCC(C)NS(=O)(=O)c1ccc(OCC(=O)NCc2ccc3c(c2)OCO3)cc1 (stereo unspecified)	2	0%	1%	10%	i
COc1cccc(OCc2nc3ncc(Br)cc3[nH]2)c1	-11	36%	?	?	-97%*
CN(C)c1cc(Nc2ccc(O)cc2)c([N+](=O)[O-])c2nonc12	15	-3%	5%	24%	i
CC(=O)NC(Cc1c[nH]c2ccccc12)C(=O)NCCc1ccccn1 (stereo unspecified)	0	4%	-1%	-4%[15.4 µM]	i
N#Cc1ccsc1NC(=O)C1CCN(S(=O)(=O)c2cccs2)CC1	-70*	-8%	0%	11%[15.4 µM]	i
COc1ccc(C(=O)/C=C2\C(=O)Nc3ccc(Br)cc32)cc1	-75*	7%	.	0%	i
Cc1ccc(NC(=O)Nc2nnc(SCC(=O)N3CCC(C)CC3)s2)cc1	-8	.	0%	.	.
CCNc1nc(C)c2cc(Br)c(=O)n(CC)c2n1	11	8%	?	20µM*	-104%*
SMILES	RXFP1 antag	gsp antag	RXFP1 ag	gsp agonist	Akt phos inh
O=C(CN1C(=O)C(=O)N(Cc2ccco2)C1=O)c1c[nH]c2ccccc12	10	3%	0%	28%	i
S=c1[nH]nc(-c2cccs2)n1/N=C/c1cn(-c2ccccc2)nc1-c1cccs1	-83*	?	2%	-3%[15.4 µM]	i
O=C(N/N=C/c1cc(Cl)c(O)c(Cl)c1)c1cc2c(ccc3ccccc32)o1	-81*	32µM*	0%	?	i
O=S(=O)(Nc1cccc(-c2ccc(N3CCCCCC3)nn2)c1)c1ccccc1Cl	-21	28µM*	0%	?	i
CCCC(=O)Nc1ccc(O)c(C(C)=O)c1	-1	.	.	.	.
CC[C@@H]([C@H](C)O)n1ncn(-c2ccc(N3CCN(c4ccc(OC[C@@H]5CO[C@@](Cn6cncn6)(c6ccc(F)cc6F)C5)cc4)CC3)cc2)c1=O	-20	.	.	.	.
O=C(c1ccc(S(=O)(=O)N2CCCCC2)cc1)N1CCCc2ccccc21	-7	-3%	0%	-14%	-108%*
O=C(c1ccccc1)C(CN1CCCCC1)c1ccccc1 (stereo unspecified)	-82*	-5%	.	5%	i
Cc1nn(C)c(C)c1N1C(=O)c2cccc3c(Br)ccc(c23)C1=O	5	2%	21%	13µM*	i
COc1cccc(Cn2c(Oc3cc(C)cc(C)c3)nc3c2c(=O)n(C)c(=O)n3C)c1	.	.	2%	.	.
CC(=O)c1cccc(NC(=O)c2ccc3nc(C(C)C)oc3c2)c1	-7	.	-2%	.	.
CCc1ccc(OCC(=O)N(Cc2ccco2)Cc2ccccc2Cl)cc1	-31	.	-1%	.	.
CCCCNc1c(-c2cccc(-c3cc(C(C)=O)cs3)c2)nc2ccc(C)cn12	.	35µM*	0%	.	i
CCOC(=O)C(=CNc1ccccc1C)C(=O)OCC	-15	20µM*	3%	35%	i
CC(NC(=O)c1cc(COc2ccc3ncccc3c2)on1)c1ccc(F)cc1 (stereo unspecified)	-12	28µM*	0%	-6%	i
CCCC(O)(c1ccc(Cl)cc1)C(CN1CCOCC1)c1ccc(Cl)cc1 (stereo unspecified)	-32	-11%	-1%	-2%	i
COc1ccc(-c2csc(NC(=O)CSc3n[nH]c(C)n3)n2)cc1	-25	35µM*	0%	6%	i
O=C(Cn1c(SCc2ccc(F)cc2)nc2cccnc21)Nc1ccccc1F	-14	.	4%	.	.
Clc1ccccc1OCCN1CCC(Cc2ccccc2)CC1	-22	14%	4%	-31%	i
O=C1c2ccccc2NC(c2cnc3ccccc3n2)N1O (stereo unspecified)	-7	-11%	15%	22µM*	?
CC(=O)c1ccc(NC(=O)CSC2=Nc3ccccc3N=C(c3ccc(F)cc3)C2)cc1	.	.	-2%	.	.
O=c1c(-c2nnc(SCc3ccc(Cl)cc3Cl)o2)cccn1Cc1ccccc1	0	?	6%	8%	-94%*
COc1ccc(-c2csc(N(CCCN(C)C)C(=O)c3ccccc3C)n2)cc1	-62*	32%	0%	10%	i
CCc1cc2cc3c(cc2nc1SCC(=O)Nc1nccs1)OCO3	9	25%	13µM*	?	i
